The text below walks through data of PubChem BioAssay AID1347426 (Functional Genomics Laboratory (NCATS/FGL), 2020).

Among all 31,000 sequences or so, about 1,400 (4.5%) were called active.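 Rule for the calls: active = median seed-adjusted z-score above 1 or below -1; inactive = the rest.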 The full list was thinned out, with actives kept by preference.

The assay can be described thus: Novel Modifiers of Survival Motor Neuron (SMN) Protein: Gene Identification via Genome-wide siRNA Screen.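 Note: luminescence tracks full-length SMN protein made from the SMN2 reporter.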 Conditions: HEK293T SMN2-luciferase reporter, siRNA knockdown, 72 h; actives lie on both sides. A digest of the protocol: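 HEK293T cells stably expressing an SMN2 splicing/cDNA-luciferase reporter were reverse-transfected with a druggable-genome siRNA library and read by luminescence at 72 hours; hits defined by MAD score above 1.0 or below -1.0.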
For the sequence CAUAUGAUCCAGACAAGAATT against ZNF425, the median seed-adjusted z-score was 0.0841 (inactive).
Next, AGAAGGACGUGUCCAAGGATT against FOXC2: -0.792 (inactive); AGUACGAUCUUGACUUCAATT against ENO3: -0.142 (inactive); GCCUGUCCCUAGCAUUGUUTT against CES2: -0.47 (inactive).
Next, GGUUUGUGAAAGCAUAUAATT against FMNL2: 0.293 (inactive); GUAUCUAAGAGAUAUGGAATT against ORC5L: -0.126 (inactive).
Next, GUCACGUACUCGCUGCUGATT against SMAD6: -0.167 (inactive).
Take GUACCCUGGAGGAAAGCGATT against GNRH2: the median seed-adjusted z-score is 1.13 (active).
On to GAAGCUCUACUCACAGUUUTT against GSTM2, for which the median seed-adjusted z-score was -0.464 (inactive).
Under GGCUUGCUGUAAUUACCCATT against ABCB1 stands -0.384 (inactive).
Next, CAAGUUCUCUUAUCCACCATT against PPP1R15A: 0.539 (inactive); GGAUGACAGUCUCAUUGCATT against GON4L: 0.116 (inactive); GCAGAGCGGAAGUAAGGAUTT against AFMID: -0.515 (inactive).
For the sequence CAAAUACGGUAAUGCUGUATT against COX7B, the median seed-adjusted z-score was -1.16 (active).
In the case of CACUAGCAGUUGCAAGUAATT against RAB3GAP2, the median seed-adjusted z-score was 0.0583 (inactive).
Regarding UGACGACACUGACCGCAGATT against UBE2S, the median seed-adjusted z-score is 0.348 (inactive).
Consider GAGUCGAGUUUGAUGAAGATT against GSTA4, for which the median seed-adjusted z-score was -0.848 (inactive).
Under CCAUCUUGGUAAUGCCCAUTT against HTR1D stands -0.155 (inactive); under CGUGGUACCAGACAUCUGATT against CCL17, 0.178 (inactive); under CUAUCUCACCAAGAUCUAUTT against PODN, 0.589 (inactive).
Next, GGACGACACGUUCUACCUGTT against ENDOG: -0.336 (inactive); GCAGUAGACUGAGCAGCAATT against TMTC4: -1.16 (active).
Under CGGCUGUGGUGAACCAGUATT against INHBB stands -0.522 (inactive).
For GCUAGAACGGGAACGAAGATT against NEK10, the median seed-adjusted z-score is -0.0464 (inactive).
Under CCCUGAACAUACCUACUGATT against BRS3 stands 0.224 (inactive); under AGAUCAAGUUUGCCCUAAATT against HDGF2, 0 (inactive); under AGACUGUAUUGCAGGGUGATT against MAFK, 1.73 (active).
For the sequence CCAGAGAAAUGAGAUUGGATT against ZNF195, the median seed-adjusted z-score was 0.0753 (inactive).
Under CCAGCUCUGGAAUUAGAUATT against NRBP1 stands -1.13 (active); under GGAGUGAAGACUUCGAGAATT against KCNN2, -0.0251 (inactive).
Next, CAAAGUAUCGGGUCAUCUATT against DMRTA1: -0.162 (inactive).
Next, CGUGUACAAGGCUCUAACATT against EPN3: 0.184 (inactive).
Regarding AAGUCUCAUUCGUGGUUGATT against ST6GALNAC6, the median seed-adjusted z-score was 0.367 (inactive).
Under GCUCCAAUGUCUACAGAAATT against MRGPRE stands -0.65 (inactive); under GCUUUGUCACAUAACGUGATT against SLC38A2, -1.04 (active); under GAAAUGUGGUACUAAAGCATT against RALBP1, -0.0514 (inactive).
Next, GCCGAGGAACAAUCUCUCATT against RASGRP4: 0.162 (inactive).
Regarding CAAUGAAGACUGAUGUAUUTT against SLC9A2, the median seed-adjusted z-score was -1.02 (active).
Under CUAGAGUAUUUUGAUCUAATT against FAT2 stands -0.286 (inactive); under GCACGAUUACUACUACCGATT against PNPLA1, 0.00692 (inactive).
Under CUAUGUCAGUGGUCCUGAATT against RETSAT stands -1.7 (active).
In the case of GAUCGUUUCCUAUACAGUATT against ESPL1, the median seed-adjusted z-score is 0.871 (inactive).
Under GUAUCUGCGAGGACGAAAATT against RNF113B stands -0.228 (inactive).
As for GGAACAUCUUUGUACCUAUTT against NARG1, the median seed-adjusted z-score was -1.02 (active).
Take CGCCUGGUCUAUGAACUUUTT against SCARF1: the median seed-adjusted z-score is -0.324 (inactive).
Under GUGCAUGCAGGAGAAGUCATT against GATA2 stands 0.623 (inactive); under GUUUGAUGGUGAUAAGAAATT against PGD, -1.55 (active); under GGGCCUUUCUUGGACUGAUTT against PHF7, 0.425 (inactive).
Under GGAAGAACUUUCUCGGUAATT against TIMP2 stands 0.0444 (inactive).
Regarding GGAUCUCAUGAGGCGAAUATT against EIF5, the median seed-adjusted z-score was 0.362 (inactive).
In the case of GCAUUUGCCCAGUUCAUGATT against RBM28, the median seed-adjusted z-score was 0.649 (inactive).
Under CUUGAUGACUCUAAACCUATT against RUNX2 stands 0.335 (inactive).
Under GGAGACUUCUUACCCACCATT against PSMD4 stands 1.46 (active).
As for GGUUCACGGUUCAAAAUCATT against SLC25A24, the median seed-adjusted z-score was -0.0384 (inactive).
Under CAUCAUUACGAUUAGCCUATT against ARFGAP3 stands 0.00412 (inactive).
Under GCUGGGCCGAGUACCUUAATT against PDX1 stands 0 (inactive); under CUCACAACAAAUUACUUAATT against CYP2C9, 0.246 (inactive).
GAUCCUAAUAUGAAGUUAUTT against FUBP1: the median seed-adjusted z-score is -1.52 (active).
Under CGCUUACAAGGUCAACAUUTT against S1PR3 stands -0.0931 (inactive); under UCAAUACUGUGGGUUCUUATT against FBLN2, 0.176 (inactive).
Next, GCAGCAAACUGACGGAGAATT against PCTK3: 0 (inactive); AGAUUAUCAUAUUGGGUGATT against RAB7B: 0 (inactive).
In the case of GCAAGGCAGCUGUUCUGAATT against PGLS, the median seed-adjusted z-score was 0.188 (inactive).
Under GGACGAUCACUGUUGUGCATT against RBM22 stands 0.0259 (inactive); under GGCUGGAUGUCAUUGAGAATT against SRGAP3, -0.0961 (inactive).
Next, UACAUAUGCUGGACAGAAATT against SSU72: -1.64 (active).
Under CUCUCUCUCUACGAACAUUTT against TCF7 stands -0.338 (inactive); under CGUGAUCUCAAGUCCAACATT against MAP3K11, 0.773 (inactive); under GAUCAGGAGUCCUUCAAUATT against RAB1A, 0.395 (inactive).
